Assay outcomes from PubChem.
Prx2 Sm inh: Schistosoma mansoni Prx2 inhibition; S. mansoni Prx2 activity coupled to TGR/GSH (TGR is thioredoxin glutathione reductase), NADPH fluorescence loss, qHTS; Potency, µM; 0.07% of 65,000 active; AID 448
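Coupled assay in which S. mansoni TGR passes NADPH reducing equivalents via glutathione to Prx2, which reduces H2O2. Compounds were preincubated 15 min at room temperature with 25 nM TGR/50 nM Prx2 mix. Kinetic NADPH fluorescence loss (ex 365/em 450 nm) was monitored.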
Anthrax LT inh: anthrax lethal toxin internalization inhibition; Cells, anthrax lethal toxin internalization, FRET ratio (460/530); Potency, µM (doses to about 40 µM), without a hit: at the top dose activity change, negative = inhibition, usual class: inhibitors; 0.67% of 70,000 active; AID 912; note: % is set by controls: 0 for no effect and ±100 for the full control effect; nearly all actives have a fitted effect of over 50% in size
AmpC det inh: inhibitors of E. coli AmpC beta-lactamase with detergent | purified AmpC, nitrocefin hydrolysis with detergent | Potency, µM (series often up to 28.7 µM), for inactives: at the top dose activity change, negative = inhibition | 0.09% of 71,000 active | AID 584; active = well fitted curve in the direction sought with a large enough effect; inconclusive = small, poorly fitted or top-dose-only effect; note: % is set by controls: 0 for no effect and ±100 for the full control effect
Target sequence (P00811 whole entry, looked up): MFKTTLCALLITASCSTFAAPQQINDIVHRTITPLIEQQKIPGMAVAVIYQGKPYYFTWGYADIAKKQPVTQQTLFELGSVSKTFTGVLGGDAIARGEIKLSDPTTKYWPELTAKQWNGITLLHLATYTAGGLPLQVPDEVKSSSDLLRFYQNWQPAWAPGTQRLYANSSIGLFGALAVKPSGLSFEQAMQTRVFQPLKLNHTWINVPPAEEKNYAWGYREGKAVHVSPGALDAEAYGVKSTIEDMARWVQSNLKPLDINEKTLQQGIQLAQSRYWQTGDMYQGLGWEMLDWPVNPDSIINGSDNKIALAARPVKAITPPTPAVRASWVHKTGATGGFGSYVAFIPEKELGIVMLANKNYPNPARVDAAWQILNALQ
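E. coli AmpC (5.3 nM) in 20 mM phosphate pH 7.0 with 0.01% Triton X-100, preincubated 15 min RT with compound; nitrocefin (2 uL of 800 uM stock) hydrolysis followed by 480 nm absorbance every 20 s over 4 min.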
AmpC inh no det: inhibitors of E. coli AmpC beta-lactamase without detergent; AmpC nitrocefin hydrolysis, absorbance 480 nm, no detergent; 1.8% of 71,000 active; AID 585; P00811; Potency, µM (series often up to 28.7 µM), without a hit: at the highest dose activity change, negative = inhibition; note: % of control where 0% means no effect
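AmpC in 20 mM phosphate buffer pH 7.0 was preincubated 15 min at room temperature with compounds. Nitrocefin (800 uM stock) was then added and hydrolysis followed at 480 nm every 20 s for 4 min.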
* hit, by the source's call; ! = a repeat was not active; [ ] = remark or other dose. This is a sample that favours compounds with a hit; in the whole collection about 2.4% have one here. Unless noted, calls come from the whole dose curve. Potency is the fitted concentration of half-maximal effect.

Results for Cc1cc(C)cc(N(CC(=O)O)S(=O)(=O)c2cccnc2)c1 ?
Prx2 Sm inh: >57; Anthrax LT inh: -2%; AmpC det inh: 13%; AmpC inh no det: 4%

Results for CN(CC(=O)NC1CCCCCCC1)S(=O)(=O)c1cccc2cccnc12 ?
Prx2 Sm inh: >57; Anthrax LT inh: -9%; AmpC det inh: 3%; AmpC inh no det: 4µM*[single pt active]

What do the screens show for `O=C(NCCO)c1ccc2[nH]c3c(c2c1)CCCC3`?
Anthrax LT inh: -13%; AmpC det inh: 5%; AmpC inh no det: 2%

Results for O[C@H]1CCCC[C@H]1N1CCC(c2ccccc2)CC1 ?
Prx2 Sm inh: >26; Anthrax LT inh: inconclusive; AmpC det inh: -5%; AmpC inh no det: 2%

What do the screens show for `COCCOC(=O)c1[nH]c2c(c1C)C(=O)CC(c1cc(OC)ccc1OC)C2` (stereo not given)?
Prx2 Sm inh: >57; Anthrax LT inh: 3%; AmpC det inh: 13%; AmpC inh no det: 23%

How did COc1ccc(C2C(C(C)=O)=C(C)Nc3ncnn32)cc1OC (stereo not given) do in these assays?
Prx2 Sm inh: >57; Anthrax LT inh: inconclusive; AmpC det inh: 0%; AmpC inh no det: -5%

What do the screens show for `O=C1CC(O)(C(F)(F)F)Oc2c1ccc1ccccc21` (stereo not given)?
Anthrax LT inh: 10µM*; AmpC det inh: 0%; AmpC inh no det: -21%

What do the screens show for `Cn1nc(-c2ccc(Cl)cc2)c2cc(C(=O)NC3CC3)sc21`?
Prx2 Sm inh: >57; Anthrax LT inh: -2%; AmpC det inh: 10%; AmpC inh no det: 4µM*[single pt active]

Results for O=C(Oc1ccc2c3c(c(=O)oc2c1)CCCC3)c1ccco1 ?
Prx2 Sm inh: 55*; Anthrax LT inh: inconclusive; AmpC det inh: 6%; AmpC inh no det: 2%

What do the screens show for `CCOC(=O)C1=C(C)Nc2nnnn2C1c1ccc(OC)c(Br)c1` (stereo not given)?
Prx2 Sm inh: >57; Anthrax LT inh: -3%; AmpC det inh: 6%; AmpC inh no det: 4µM*[single pt active]

Results for O=C(Cn1c(=O)n(Cc2ccco2)c(=O)c2ccccc21)Nc1cccc(Cl)c1 ?
Prx2 Sm inh: >57; Anthrax LT inh: 2.5µM*; AmpC det inh: 13%; AmpC inh no det: 2.5µM*[single pt active]

Results for Cc1ccc(-c2noc(CN3CCC(C(N)=O)CC3)n2)cc1 ?
Prx2 Sm inh: >57; Anthrax LT inh: -15%; AmpC det inh: -2%; AmpC inh no det: -4%

What do the screens show for `Cc1oc(C)c2c(=O)ccc3c(c12)OC(N)=C(C#N)C3c1ccccc1` (stereo not given)?
Prx2 Sm inh: >57; Anthrax LT inh: -24%; AmpC det inh: -4%; AmpC inh no det: -17%

How did COc1cccc(-c2cc(NCc3cccc(C)c3)ncn2)c1 do in these assays?
Prx2 Sm inh: >57; Anthrax LT inh: -9%; AmpC det inh: -5%; AmpC inh no det: 13%

What do the screens show for `COc1ccc(-n2c(Cc3cc(=O)[nH]c(=O)[nH]3)nnc2SCC(=O)N2CCCC2)cc1`?
Prx2 Sm inh: >57; Anthrax LT inh: -5%; AmpC det inh: 14%; AmpC inh no det: 4µM*[single pt active]

Results for COc1cccc(Nc2ncc3nc(-c4cc(F)cc(F)c4)c(=O)n(CCC#N)c3n2)c1 ?
Prx2 Sm inh: >57; Anthrax LT inh: inconclusive; AmpC det inh: 2%; AmpC inh no det: -3%

Results for O=C(CCCCn1c(=O)[nH]c2ccccc2c1=O)N1CCN(c2cccc(C(F)(F)F)c2)CC1 ?
Prx2 Sm inh: >57; Anthrax LT inh: inconclusive; AmpC det inh: -4%; AmpC inh no det: 93%

What do the screens show for `COCCNS(=O)(=O)c1ccc(C2CNC(=O)C2)cc1` (stereo not given)?
Prx2 Sm inh: >57; Anthrax LT inh: 10%; AmpC det inh: 12%; AmpC inh no det: 4µM*[single pt active]

How did C[C@H](Oc1ccc(Oc2cnc3ccc(Cl)cc3n2)cc1)C(=O)O do in these assays?
Prx2 Sm inh: >57; Anthrax LT inh: -5%[8 µM]; AmpC det inh: -3%[5.75 µM]; AmpC inh no det: 0%[5.75 µM]

How did COc1cccc(C2CC(c3ccccc3Cl)Nc3nc(N)nn32)c1 (stereo not given) do in these assays?
Prx2 Sm inh: >57; Anthrax LT inh: -8%; AmpC det inh: -3%; AmpC inh no det: 64%

Results for COc1ccc(CNc2cc(-c3ccccc3C)ncn2)c(OC)c1 ?
Prx2 Sm inh: >57; Anthrax LT inh: inconclusive; AmpC det inh: 1%; AmpC inh no det: 40%

How did O=C(O)CC(CC(=O)Nc1nncs1)c1ccccc1 (stereo not given) do in these assays?
Prx2 Sm inh: >57; Anthrax LT inh: 4%; AmpC det inh: -5%; AmpC inh no det: -21%

Results for O=C1Cc2c([nH]c3ccc(Br)cc23)-c2ccccc2N1 ?
Prx2 Sm inh: >57; Anthrax LT inh: -18%; AmpC det inh: -4%; AmpC inh no det: 16µM*!

What do the screens show for `Cc1cccc(N2CCN(C(=O)c3cc4c(=O)n(C)c5ccccc5c4n3C)CC2)c1C`?
Prx2 Sm inh: >57; Anthrax LT inh: -18%; AmpC det inh: 11%; AmpC inh no det: 4µM*[single pt active]

How did COc1ccc(C(=O)CSc2nnc(-c3cc4ccccc4cc3O)n2Cc2ccco2)cc1 do in these assays?
Prx2 Sm inh: >57; Anthrax LT inh: inconclusive; AmpC det inh: 15%; AmpC inh no det: 10µM*

Results for Cc1cccc(C2CC(c3ccccc3)Nc3ncnn32)c1 (stereo not given) ?
Prx2 Sm inh: >57; Anthrax LT inh: -1%; AmpC det inh: 15%; AmpC inh no det: 4µM*[single pt active]

What do the screens show for `Cc1ccc(OCCCC(=O)Nc2ccc(S(=O)(=O)Nc3cc(C)on3)cc2)cc1`?
Prx2 Sm inh: >57; Anthrax LT inh: 4%; AmpC det inh: 7%; AmpC inh no det: 10µM*[single pt active]

How did CC(C)CN(CCCNC(=O)CC1Oc2ccccc2NC1=O)CC(C)C (stereo not given) do in these assays?
Prx2 Sm inh: >57; Anthrax LT inh: -3%; AmpC det inh: -7%; AmpC inh no det: -10%

How did O=C(CSc1nnc(Cc2cc(=O)[nH]c(=O)[nH]2)n1-c1ccc(Cl)cc1)NCC1CCCO1 (stereo not given) do in these assays?
Prx2 Sm inh: >57; Anthrax LT inh: 4%; AmpC det inh: -2%; AmpC inh no det: 7%

How did Cn1c(C(=O)N2CCN(c3ccc(Cl)cc3)CC2)cc2c(=O)n(C)c3ccccc3c21 do in these assays?
Prx2 Sm inh: >57; Anthrax LT inh: -25%; AmpC det inh: 10%; AmpC inh no det: 4µM*[single pt active]

How did NC(=O)c1cc(Cl)cn(-c2ccccc2)c1=O do in these assays?
Prx2 Sm inh: >57; Anthrax LT inh: -3%; AmpC det inh: 13%; AmpC inh no det: 3.2µM*[single pt active]

What do the screens show for `COc1ccc(S(=O)(=O)NCCSCc2ccco2)cc1`?
Prx2 Sm inh: >57; Anthrax LT inh: -4%; AmpC det inh: 14%; AmpC inh no det: 13µM*[single pt active]

How did Cc1nn(Cc2ccc(Cl)cc2)c(C)c1NC(=O)c1cc(-c2ccco2)on1 do in these assays?
Prx2 Sm inh: >57; Anthrax LT inh: -18%; AmpC det inh: -6%; AmpC inh no det: 25%

What do the screens show for `Cc1oc(-c2cccc(Cl)c2)nc1CN1CCC(C(=O)NCc2ccco2)CC1`?
Prx2 Sm inh: >57; Anthrax LT inh: inconclusive; AmpC det inh: -2%; AmpC inh no det: 77%
